This is a sample that favours compounds with a hit; in the whole collection about 3.8% have one here.
MT1-MMP txn act: MT1-MMP promoter reporter activation – cell-based, luciferase luminescence, primary screen; HT1080 MT1-MMP promoter luciferase reporter, overnight; active compounds read high; activation factor at 10 µM; 0.16% of 86,000 active;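 active = activation factor of at least 2 for MT1-MMP transcription at 10 µM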
Candida biofilm: clotrimazole potentiators killing Candida biofilms, primary screen, with clotrimazole, Alamar Blue; C. albicans biofilm + clotrimazole; inhibition, % at 6 µM; 0.14% of 85,000 active; AID 834, 2007;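 active = inhibition above 20%; inactive = inhibition below 20%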;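 note: preformed 24 hr biofilms exposed to compound for 48 hr; 0% = biofilm without compound and 100% = blank killed by clotrimazole plus chlorhexidine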
ERa SRC1 inh: ERα–SRC-1 coactivator interaction inhibitors, primary screen, biochemical, TR-FRET, ERα LBD, estradiol-bound; Estrogen receptor (Homo sapiens), P03372; TR-FRET ER-alpha LBD / SRC-1 peptide; inhibition, % at 25.6 µM; 1.7% of 86,000 active; AID 629, 2007; in the data active = inhibition above about 50%;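 note: 0% = receptor plus peptide control and 100% = peptide only without receptor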
ERb coact inh: inhibitors of ERβ-SRC1 coactivator interaction, primary screen, biochemical, TR-FRET, ERβ LBD, SRC-1 peptide; Estrogen receptor beta (Homo sapiens), Q92731; inhibition, % at 25.6 µM; 1.3% of 86,000 active; TR-FRET ER-beta LBD / SRC1-Cy5 peptide binding; receptor agonist-loaded with 1 µM estradiol; AID 633, 2007;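 active = compounds whose percent inhibition of the receptor-coactivator binding signal exceeds about 50% in the single-dose screen, limit read from the data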;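 note: 0% = receptor plus peptide wells without compound and 100% = peptide-only wells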
ERa SRC1 pot: enhancers of ERα–SRC-1 coactivator binding, primary screen, biochemical, TR-FRET, ERα LBD, low estradiol | Estrogen receptor (Homo sapiens), P03372 | TR-FRET ERalpha-LBD/SRC-Cy5 coactivator binding, 2 h; 100 = basal binding, no effect | coactivator binding (% of control), % at 25.6 µM | 1.3% of 86,000 active; in the data active = activity above about 200%;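 note: binding measured in presence of low estradiol as agonist stimulus; 0% = peptide alone without receptor and 100% = receptor with peptide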
Smad3 FoxH1 inh: Smad3/FoxH1 peptide binding inhibitors, primary screen, biochemical, TR-FRET. Mothers against decapentaplegic homolog 3 (Homo sapiens), P84022. TR-FRET Smad3/Dy647-FoxH1 peptide binding, europium anti-His. inhibition, % at 25 µM. 0.29% of 88,000 active. AID 630, 2007;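 active = compounds that reduce the energy-transfer binding signal between the protein and its labelled peptide by more than half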;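 note: 0% = Smad3 plus labelled peptide maximal FRET and 100% = peptide-only background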
Target sequence (P84022 whole entry, looked up): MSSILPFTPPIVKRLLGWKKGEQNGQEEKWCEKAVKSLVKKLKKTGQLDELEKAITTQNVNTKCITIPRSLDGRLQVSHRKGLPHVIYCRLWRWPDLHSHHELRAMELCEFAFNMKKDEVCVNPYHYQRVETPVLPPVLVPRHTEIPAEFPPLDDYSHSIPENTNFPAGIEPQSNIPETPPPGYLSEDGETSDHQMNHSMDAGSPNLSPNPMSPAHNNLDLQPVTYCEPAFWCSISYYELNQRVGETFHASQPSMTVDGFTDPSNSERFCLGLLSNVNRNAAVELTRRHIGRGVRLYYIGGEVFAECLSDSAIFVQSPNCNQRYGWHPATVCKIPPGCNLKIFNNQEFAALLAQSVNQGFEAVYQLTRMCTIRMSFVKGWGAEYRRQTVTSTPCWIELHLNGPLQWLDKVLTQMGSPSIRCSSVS
* = called active by the depositor; . = no result shown; [ ] = another dose, or the depositor's remark.

SMILES	MT1-MMP txn act	Candida biofilm	ERa SRC1 inh	ERb coact inh	ERa SRC1 pot	Smad3 FoxH1 inh
CCN1CCCC1CNC(=O)CSc1cc(=O)n(C)c2cc(Cl)ccc12 (configuration not stated)	1.4	8	6	-14	112	53*[fluorescence artefact?]
CC(C)(C)C(=O)NC1CCN(S(=O)(=O)c2ccc(C(F)(F)F)cc2)CC1	1.1	3	6	6	144	3
COc1ccc(CNC(=O)C(C)Cc2ccccc2)cc1O (configuration not stated)	1	.	.	.	.	.
Nc1nc2c(c(=O)[nH]1)CN(CCCN1CCOCC1)CN2	.	.	.	.	.	72*
O=[N+]([O-])c1ccc(CSCc2ccc(Cl)cc2)cc1	.	.	.	.	.	4
Cc1ccc(N2CC(C(=O)Nc3ccccn3)CC2=O)cc1 (configuration not stated)	1.2	-2	5	63*[fluorescence artefact?]	93	-12
O=c1[nH]c(SCc2c(Cl)c(Cl)c(Cl)c(Cl)c2Cl)nc(=S)[nH]1	.	.	.	.	.	4
O=C(Cn1c(=O)n(Cc2ccco2)c(=O)c2c3c(sc21)CCCCC3)Nc1ccccc1	1.1	2	73*	80*	56	4
NC(=O)c1sc2nc3c(c(-c4ccc(Cl)cc4)c2c1N)CCCC3	1.2	3	11	21	252*[fluorescence artefact?]	4
COc1ccc(-c2nnc3sc(C(C)N4C(=O)c5ccccc5C4=O)nn23)cc1 (configuration not stated)	1.1	1	-6	-14	108	2
CCOC(=O)c1c(-c2ccccc2)c(C(C)=O)c(=O)n(C)c1C	1.1	5	-8	-4	120	-5
Cc1cc(C)c(S(=O)(=O)N2CCC(C(=O)NCc3ccc(Cl)cc3Cl)CC2)c(C)c1	1	69*	-4	-1	91	0
OC(COc1ccc(C2C=CCC2)cc1)CN1CCCCC1 (configuration not stated)	1.2	6	37	63*[fluorescence artefact?]	263*[fluorescence artefact?]	67*
N#Cc1ccc(-c2cccnc2)nc1SCC(=O)Nc1sc2c(c1C#N)CCC2	1.1	6	85*	66*	53	4
CC(=O)Nc1cccc(OCC(O)Cn2cnc3ccccc32)c1 (configuration not stated)	1.1	10	3	4	107	4
CC(C)N(CC(=O)O)CC(=O)O	.	.	.	.	.	1
Cc1[nH]n(-c2ccccc2)c(=O)c1Sc1ccc(Cl)cc1	1.1	3	39	81*	72	-12
CCCCOc1ccc2c(C)cc(=O)oc2c1OCCCC	1.2	-2	3	-2	91	6
CCC/C(=N/Nc1ccc(Cl)cc1)c1cnnc(-c2ccccc2)n1	1.1	6	94*	67*[fluorescence artefact?]	12	11
O=C1Nc2ccc(S(=O)(=O)NCc3ccco3)c3cccc1c23	1.1	10	44	58*[fluorescence artefact?]	48	2
COc1cccc(N(C(C)=O)c2nc(C)cc(C)c2C#N)c1	1	11	5	94*[fluorescence artefact?]	99	-6
Clc1ccsc1-c1csc(-c2cccnc2)n1	1.4	2	2	-7	115	9
COc1ccc(CN(Cc2cc3ccc(C)cc3[nH]c2=O)Cc2nnnn2C2CCCC2)cc1	1	2	7	-6	101	-4
Cc1[nH]c2ccc(-c3nnc(SCC(=O)c4ccc(F)cc4)o3)cc2c1C	0.9	5	65*[fluorescence artefact?]	55*[fluorescence artefact?]	126	-23
O=C1c2ccccc2-c2c1cccc2C(=O)N1CCOCC1	1.3	5	-3	56*[fluorescence artefact?]	110	0
SMILES	MT1-MMP txn act	Candida biofilm	ERa SRC1 inh	ERb coact inh	ERa SRC1 pot	Smad3 FoxH1 inh
Cc1ccc2cccc(S(=O)(=O)Nc3ccc4c(c3)OCO4)c2n1	1	4	83*[fluorescence artefact?]	75*[fluorescence artefact?]	25	6
NC(=O)c1ccsc1NC(=O)COC(=O)C1CCCN1C(=O)c1cccs1 (configuration not stated)	1.1	6	53*[fluorescence artefact?]	68*[fluorescence artefact?]	44	2
O=c1oc2ccc3ccccc3c2cc1-c1nnc(-c2ccccc2)o1	0.9	2	65*[fluorescence artefact?]	20	68	18
O=c1oc2ccccc2cc1-c1nnc(-c2cccc(Br)c2)o1	1.2	9	76*[fluorescence artefact?]	35	72	-17
CN(c1ccccc1C(=O)N1CCOCC1)S(C)(=O)=O	1.1	3	0	-2	99	-6
CCOC(=O)c1sc(C)c2c(=O)n(CC(=O)c3ccc(Br)cc3)nnc12	1.2	1	-2	59*[fluorescence artefact?]	112	0
CC1(C)[C@H]2CC[C@]1(C)[C@H](OC(=O)/C=C/c1ccccc1)C2	.	.	.	.	.	-3
O=C(Nc1ccccc1N1CCCC1)c1cc2ccccc2o1	2*	2	-2	1	115	-1
CCC[C@H](Sc1nc(N)nc2nc[nH]c12)C(=O)O	.	.	.	.	.	7
CCc1[nH]nc2c1C(c1cccc(OC(=O)N3CCOCC3)c1)C(C#N)=C(N)O2 (configuration not stated)	1.1	8	-32	-4	563*	0
O=C1c2ccccc2C(O)(O)[C@@]1(O)[C@]1(O)C(=O)c2ccccc2C1(O)O	.	.	.	.	.	17
Cc1ccc(S(=O)(=O)NCc2ccc3c(c2)cc(C)n3C)cc1	.	13	-4	5	106	-10
CCCCCn1c(=O)[nH]c2cc(C(=O)N3CCN(Cc4ccc5c(c4)OCO5)CC3)ccc2c1=O	.	4	-4	0	182	14
CN(Cc1ccccc1)S(=O)(=O)c1ccc(NS(C)(=O)=O)cc1	1.2	3	10	1	80	4
Cc1cc(C(=O)N2CCN(Cc3ccccc3)CC2)on1	.	9	18	23	88	-7
Nn1c(-c2ccccc2Cl)nnc1-c1ccccc1Cl	2*	.	-5	-7	119	2
CCOC(=O)c1cc2c(=O)n3cccc(C)c3nc2n(Cc2ccco2)c1=NC(=O)c1cccnc1	1	9	55*[fluorescence artefact?]	58*[fluorescence artefact?]	64	10
CCOC(=O)C1=C(c2ccccc2)N2CCN=C2S1	1.1	2	-10	-10	424*[fluorescence artefact?]	1
COc1ccc(C2NC(=O)N(CCCC(=O)O)C(C)=C2C(=O)OCc2ccccc2)cc1 (configuration not stated)	1.2	.	.	.	.	.
NC(=O)c1c(NC(=O)COC(=O)CSc2nnc(-c3ccc(Cl)cc3)o2)sc2c1CCC2	1.2	9	58*[fluorescence artefact?]	46	41	11
